Experimental data from the supplement of paper PMC6089552.
Hit rate of the full screen: of about 3,200 compounds, about 300 (9.4%) showed activity. This excerpt belongs to a sample that is enriched for actives.

System: A673/TR/shEF
Assay: cell viability (LOESS-normalised, relative to median of negative controls) (log2 ratio); higher = more viable cells (less compound effect), active = hit call of the paper (over 3 MAD below the median)
Conditions: treatment time: 72 h
How it was run: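 Viability of A673/TR/shEF Ewing sarcoma cells was determined by CellTiter-Glo luminescence. The cells, at 1,500 per well in 384-well plates, were grown with or without doxycycline from 24 h before compound addition to switch on EWS-FLI1 shRNA knockdown, then exposed for three days to library compounds at two or more concentrations or to DMSO controls. Signals were LOESS-corrected plate by plate, normalised to the negative-control median and log2-transformed.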

[1] = 0.25 µM, library screen: screen1, EWS-FLI1 expression: high (no doxycycline)
[2] = 0.25 µM, library screen: screen1, EWS-FLI1 expression: low (doxycycline-induced shRNA knockdown)
[3] = 2.5 µM, library screen: screen1, EWS-FLI1 expression: high (no doxycycline)
[4] = 2.5 µM, library screen: screen1, EWS-FLI1 expression: low (doxycycline-induced shRNA knockdown)
[5] = 0.25 µM, library screen: screen2, EWS-FLI1 expression: high (no doxycycline)
[6] = 0.25 µM, library screen: screen2, EWS-FLI1 expression: low (doxycycline-induced shRNA knockdown)
[7] = 2.5 µM, library screen: screen2, EWS-FLI1 expression: high (no doxycycline)
[8] = 2.5 µM, library screen: screen2, EWS-FLI1 expression: low (doxycycline-induced shRNA knockdown)
[9] = 0.103 µM, library screen: screen3, EWS-FLI1 expression: high (no doxycycline)
[10] = 0.103 µM, library screen: screen3, EWS-FLI1 expression: low (doxycycline-induced shRNA knockdown)
[11] = 0.308 µM, library screen: screen3, EWS-FLI1 expression: high (no doxycycline)
[12] = 0.308 µM, library screen: screen3, EWS-FLI1 expression: low (doxycycline-induced shRNA knockdown)
[13] = 0.926 µM, library screen: screen3, EWS-FLI1 expression: high (no doxycycline)
[14] = 0.926 µM, library screen: screen3, EWS-FLI1 expression: low (doxycycline-induced shRNA knockdown)
[15] = 2.8 µM, library screen: screen3, EWS-FLI1 expression: high (no doxycycline)
[16] = 2.8 µM, library screen: screen3, EWS-FLI1 expression: low (doxycycline-induced shRNA knockdown)
[17] = 8.3 µM, library screen: screen3, EWS-FLI1 expression: high (no doxycycline)
[18] = 8.3 µM, library screen: screen3, EWS-FLI1 expression: low (doxycycline-induced shRNA knockdown)
[19] = 25 µM, library screen: screen3, EWS-FLI1 expression: high (no doxycycline)
[20] = 25 µM, library screen: screen3, EWS-FLI1 expression: low (doxycycline-induced shRNA knockdown)

Measured: cell viability (log2)

CSCCC(N)C(=O)NC(CC(C)C)C(=O)NC(Cc1ccccc1)C(=O)O (configuration not stated)
inactive: [1] 0.145 | [2] -0.00633 | [3] 0.123 | [4] 0.0328

O=c1cc(-c2ccccc2)oc2c(O)c(O)ccc12
inactive: [1] 0.189 | [2] -0.0108 | [3] 0.128 | [4] 0.0489

O=c1cc(N2CCOCC2)oc2c(-c3ccccc3)cccc12
active: [3] -0.134 | 25 µM, library screen: screen1, EWS-FLI1 expression: high (no doxycycline) -0.489 | 25 µM, library screen: screen1, EWS-FLI1 expression: low (doxycycline-induced shRNA knockdown) -0.462
inactive: 0.025 µM, library screen: screen1, EWS-FLI1 expression: high (no doxycycline) 0.213 | 0.025 µM, library screen: screen1, EWS-FLI1 expression: low (doxycycline-induced shRNA knockdown) 0.0453 | [1] 0.204 | [2] 0.0333 | [5] 0.135 | [6] 0.11 | [4] 0.0932 | [7] 0.15 | [8] 0.0123

O=c1cc(-c2cccc3c2Sc2ccccc2S3)oc(N2CCOCC2)c1
inactive: [9] 0.00625 | [10] 0.00883 | [11] -0.0309 | [12] 0.0146 | [13] 0.0133 | [14] 0.00404 | [15] 0.0162 | [16] 0.0289 | [17] -0.0501 | [18] 0.00607 | [19] 0.0363 | [20] -0.0432

CC(C)CCC[C@@H](C)[C@H]1CC[C@H]2[C@@H]3CC[C@@H]4C[C@H](O)CC[C@]4(C)[C@H]3CC[C@]12C
inactive: [1] 0.108 | [2] 0.0181 | [3] 0.105 | [4] 0.0609

CC1CCC2(OC1)OC1CC3C4CCC5C[C@@H](O)CCC5(C)C4=CCC3(C)C1[C@@H]2C (some centres not stated)
inactive: [1] 0.0912 | [2] 0.0387 | [3] 0.0505 | [4] 0.0779

CCCCCCCCCCCCCCCC(=O)NCC(COP(=O)([O-])OCC[N+](C)(C)C)OC (configuration not stated)
inactive: [5] 0.14 | [6] 0.124 | [7] 0.166 | [8] 0.0176

CCC(=O)c1ccc2c(c1)N(CC(C)N(C)C)c1ccccc1S2 (configuration not stated)
inactive: [1] 0.0889 | [2] 0.155 | [3] 0.168 | [4] 0.297

Cn1cnc([N+](=O)[O-])c1Sc1ncnc2nc[nH]c12
active: 25 µM, library screen: screen2, EWS-FLI1 expression: high (no doxycycline) -0.337
inactive: 0.025 µM, library screen: screen2, EWS-FLI1 expression: high (no doxycycline) 0.138 | 0.025 µM, library screen: screen2, EWS-FLI1 expression: low (doxycycline-induced shRNA knockdown) 0.0997 | [1] 0.0615 | [2] 0.0765 | [5] 0.159 | [6] 0.0607 | [3] -0.0254 | [4] 0.161 | [7] -0.0273 | [8] 0.0557 | 25 µM, library screen: screen2, EWS-FLI1 expression: low (doxycycline-induced shRNA knockdown) 0.03

COc1cc(OC)c(C2NC(=S)NC(C)=C2C(=O)Nc2cccc(Cl)c2)cc1OC (configuration not stated)
inactive: [1] 0.0501 | [2] 0.0639 | [3] 0.0887 | [4] 0.0905

NS(=O)(=O)c1ccc(-c2ccc(/C=C3/SC(=S)N(C4CCCCC4)C3=O)o2)cc1
inactive: [1] 0.109 | [2] 0.0623 | [3] 0.167 | [4] -0.0331

CC(=O)O[C@@]12CO[C@@H]1C[C@H](O)[C@@]1(C)C(=O)[C@H](O)C3=C(C)[C@@H](OC(=O)[C@H](O)[C@@H](NC(=O)OC(C)(C)C)c4ccccc4)C[C@@](O)([C@@H](OC(=O)c4ccccc4)[C@H]21)C3(C)C
active: [9] -2.68 | [10] -0.934 | [11] -2.8 | [12] -1.01 | [13] -2.92 | [14] -1.04 | [15] -2.83 | [16] -1.04 | [17] -2.98 | [18] -1.06 | [19] -2.84 | [20] -1.01

CC(=O)O[C@H]1C(=O)[C@@]2(C)[C@H]([C@H](OC(=O)c3ccccc3)[C@]3(O)C[C@H](OC(=O)[C@H](O)[C@@H](NC(=O)c4ccccc4)c4ccccc4)C(C)=C1C3(C)C)[C@]1(OC(C)=O)CO[C@@H]1C[C@@H]2O
active: [9] -2.57 | [10] -0.853 | [1] -3.63 | [2] -1.46 | [5] -2.49 | [6] -0.868 | [11] -2.24 | [12] -0.787 | [13] -2.68 | [14] -0.947 | [3] -4.22 | [4] -1.51 | [7] -2.93 | [8] -1 | [15] -2.59 | [16] -1.11 | [17] -2.75 | [18] -1.03 | [19] -2.68 | [20] -1.1

[Na+].[Na+].[Na+].[O]=[V]([O-])([O-])[O-]
inactive: [9] 0.0642 | [10] 0.11 | [11] -0.00412 | [12] 0.0414 | [13] 0.0791 | [14] 0.0822 | [15] 0.0816 | [16] 0.153 | [17] 0.102 | [18] 0.022 | [19] 0.0273 | [20] 0.0301
